Whole data set: some 9,900 sequences, median “r (bound/input frequency ratio)” near 0.7, cut for the highest 2% near 6.5. The full list was thinned out, with the highest values kept by preference.
B1: ENSMUSG00000031028.667|Tub|229:233 (ssRNA)
RNA: GGGAGUUCUACAGUCCGACGAUCGCUUCGAUAUCCGCAUGCUAAGGACAGGCAAAAUUUCUCUAGCUGAGAGCACACUUAGCCAGUUUUCACGCCUAGAACAUAUAUGUCGAUUUGCACAUGAUUGUCUUUUCCUAUUUUGGAGUGGUCAGACAUUUUAUUUUUGUUCAAAAUUAUCUGGAGUUUUAGACAAACUUGCAAAACUGUGCUUUUAUUAAGUGACUUUUUGAAUAAACUUUUUGGUAUUCUGAAGCAAAUGUAUUUAUUUAUUGCAUACUGCAAUGACAAACUUGGUAUUUUCCCACUCUUGCGGUCGCACUAGUGUGGAAUUCUCGGGUGUCAAGG
B2: ENSMUSG00000058297.445|Spock2|189:193 (ssRNA)
RNA: GGGAGUUCUACAGUCCGACGAUCGCUUCGAUAUCCGCAUGCUAUGGUGGGGCUGAAGGUUCCCAAGUAGCUUCUAGUUAAGCAAGCUUCGUGUUUCCUCAGGAGCAAGGUCACACAGGUCAGAUUAUUGUCGGUCCUGCGGGCCUCAUCCUUGAAUAAGCUGCCUGCCCAGUUCCUCCAUCCGUGUUCCUGCCUGCUCCCGUUCCCUUGUUGCGGGCAGGAGAGGUAGGGCACACAUGGAAAGAGUUCAACCAAAUUACGGCAGCACCACAUCUUGCCGAGCCCUGGAGCUGCCCUACUAAGACUCUUGCGGUCGCACUAGUGUGGAAUUCUCGGGUGUCAAGG
B3: ENSMUSG00000028439.22|Fam219a|136:142 (ssRNA)
RNA: GGGAGUUCUACAGUCCGACGAUCGCUUCGAUAUCCGCAUGCUACGCUGACCUGGGCCCGGUGGGAUGCAGCAGGAGAGACCCCUACCCUGCUGGUCCACUGGUCCCCAGCCCCGCGCCUCUUAGAGCCGCCAACCUCGUAACAGUCAUUGCUUCCUCCUAUGGUAGGACGUGUACCUCACACACAUCAAGGAGCCGGAGAAACCAAAACCGGGUCUGUCUCCAGCCCCGGGGCUGAGGAGGGGUGGGCACUGUUUGUUCGGUUACUUGGGGGGAACCACACCCAAGCACCCUGCCACCUCUCCCUCUUGCGGUCGCACUAGUGUGGAAUUCUCGGGUGUCAAGG
B4: ENSMUSG00000061578.153|Ksr2|12:16;34:49;85:89 (ssRNA)
RNA: GGGAGUUCUACAGUCCGACGAUCGCUUCGAUAUCCGCAUGCUAGACGGUCCUGGCAUACCAUGAUGGGUUACAUGGCACACACACACACACAAACUGUUUACAAUGGUCUCCCUGCCUCUCACGGGCACACAUCCAGGAGAAUGCACAUAGAGAGGUUCUGUGGUCUCUGCUGUCGCCUGGUGCUGAAUCCUGAGUGGUUUCCCCACUGAGGACCCUGUGACCCUGUGACCCUUGGCCCCUCCCUUAUUGUGCACACUCAGCACCCCAUCUUCCAAGCCUUUCUUCAUCCCCCACCUUCUUUUCUCUUGCGGUCGCACUAGUGUGGAAUUCUCGGGUGUCAAGG
B5: ENSMUSG00000028439.351|Fam219a (ssRNA)
RNA: GGGAGUUCUACAGUCCGACGAUCGCUUCGAUAUCCGCAUGCUACCCCCCACCGCAUCCCCACUGGGCUCUUUGACUCACCCUUCUAGAACAUGGGUGCCUCCUCUCUUUAGACUGCUGCCUUUGCCUCUGACUUCCUGUGGGAUUGAGAGCCAAGGGCCAGUGCCCUUGUGAGCGCACUAGUUCCGAAGCAGGCAAGGGCAUUAGGUGGUAUAUACAUAGCGGGUAGGGGUAGGAAGCUGGCAGCCUGCAGCUUCCAAGUCCAAGGAGAGCACACAGUUCCCUCCUUCCCUGCCUGGAAGUUGCUCUUGCGGUCGCACUAGUGUGGAAUUCUCGGGUGUCAAGG
B6: ENSMUSG00000061578.187|Ksr2 (ssRNA)
RNA: GGGAGUUCUACAGUCCGACGAUCGCUUCGAUAUCCGCAUGCUAUUGUGCACACUCAGCACCCCAUCUUCCAAGCCUUUCUUCAUCCCCCACCUUCUUUUGGGAAGGGGUGGCACAGAGUGAAUGGGAAGGAGAGCCCUGAGGUCACUGGUCCACAUGCCCAAAGCCAUGCCCCCCAGUGAUCAGACCUGACACAAGAGGCAAAGCUGUCCCUAAGCAGAGAAUUAGCAGGGUUAGCCAGACAGCAAAAUCCAUGUAAACAUACAAAACCACCCCCCCUUUUUGAGUGGCCCUAUUGGAUGUACCUCUUGCGGUCGCACUAGUGUGGAAUUCUCGGGUGUCAAGG
B7: ENSMUSG00000029028.19|Lrrc47 (ssRNA)
RNA: GGGAGUUCUACAGUCCGACGAUCGCUUCGAUAUCCGCAUGCUAUGUAGGUGUGGGUGUGCUGUAGGUGUCUGUGUGGGUGUGGGUGUGCUGUAGGUGUCUGUGUGGGUGUGGGUGUGCUAUAGGUAUCUGUGGGUGUGCUGUAGGUGUCUGUGUGGGUGUGCUGUAGGUGUCUGUGUAGGUGUGGGUGUGCUGUAGGUGUCUGUGUGGGUGUGCUAGGUGUCUGUAUAGGUGUGGGUGUGCUGUAGAUGUCUGUGUAGGUAUGGGUGUGCUGUAGAUCUUUGUAGGUGUAGGUAUGCUGUAGGCUCUUGCGGUCGCACUAGUGUGGAAUUCUCGGGUGUCAAGG
B8: ENSMUSG00000029028.38|Lrrc47 (ssRNA)
RNA: GGGAGUUCUACAGUCCGACGAUCGCUUCGAUAUCCGCAUGCUAUGUGCUGUAGGUGUCUGUGUAGGUGUGGGUGUGCUGUAGGUGUCUGUGUGGGUGUGCUAGGUGUCUGUAUAGGUGUGGGUGUGCUGUAGAUGUCUGUGUAGGUAUGGGUGUGCUGUAGAUCUUUGUAGGUGUAGGUAUGCUGUAGGUAUCUGGGUGUGGGUAUGCUGUAGAUGUCUGUGUAGGUGUGGAUAUGCUGUAGGUAUCUGGGUGUGCUGUAGGUGUCUGUGUGGGUGUGGGUGUGCUGUGGGUGUCUGUGUGGGCUCUUGCGGUCGCACUAGUGUGGAAUUCUCGGGUGUCAAGG
B9: ENSMUSG00000029028.28|Lrrc47 (ssRNA)
RNA: GGGAGUUCUACAGUCCGACGAUCGCUUCGAUAUCCGCAUGCUAUCUGUGUGGGUGUGGGUGUGCUAUAGGUAUCUGUGGGUGUGCUGUAGGUGUCUGUGUGGGUGUGCUGUAGGUGUCUGUGUAGGUGUGGGUGUGCUGUAGGUGUCUGUGUGGGUGUGCUAGGUGUCUGUAUAGGUGUGGGUGUGCUGUAGAUGUCUGUGUAGGUAUGGGUGUGCUGUAGAUCUUUGUAGGUGUAGGUAUGCUGUAGGUAUCUGGGUGUGGGUAUGCUGUAGAUGUCUGUGUAGGUGUGGAUAUGCUGUAGGCUCUUGCGGUCGCACUAGUGUGGAAUUCUCGGGUGUCAAGG
B10: ENSMUSG00000029028.20|Lrrc47 (ssRNA)
RNA: GGGAGUUCUACAGUCCGACGAUCGCUUCGAUAUCCGCAUGCUAUGUGGGUGUGCUGUAGGUGUCUGUGUGGGUGUGGGUGUGCUGUAGGUGUCUGUGUGGGUGUGGGUGUGCUAUAGGUAUCUGUGGGUGUGCUGUAGGUGUCUGUGUGGGUGUGCUGUAGGUGUCUGUGUAGGUGUGGGUGUGCUGUAGGUGUCUGUGUGGGUGUGCUAGGUGUCUGUAUAGGUGUGGGUGUGCUGUAGAUGUCUGUGUAGGUAUGGGUGUGCUGUAGAUCUUUGUAGGUGUAGGUAUGCUGUAGGUAUCUGCUCUUGCGGUCGCACUAGUGUGGAAUUCUCGGGUGUCAAGG
B11: ENSMUSG00000029028.21|Lrrc47 (ssRNA)
RNA: GGGAGUUCUACAGUCCGACGAUCGCUUCGAUAUCCGCAUGCUAUGUGCUGUAGGUGUCUGUGUGGGUGUGGGUGUGCUGUAGGUGUCUGUGUGGGUGUGGGUGUGCUAUAGGUAUCUGUGGGUGUGCUGUAGGUGUCUGUGUGGGUGUGCUGUAGGUGUCUGUGUAGGUGUGGGUGUGCUGUAGGUGUCUGUGUGGGUGUGCUAGGUGUCUGUAUAGGUGUGGGUGUGCUGUAGAUGUCUGUGUAGGUAUGGGUGUGCUGUAGAUCUUUGUAGGUGUAGGUAUGCUGUAGGUAUCUGGGUGUGCUCUUGCGGUCGCACUAGUGUGGAAUUCUCGGGUGUCAAGG
B12: ENSMUSG00000029028.67|Lrrc47 (ssRNA)
RNA: GGGAGUUCUACAGUCCGACGAUCGCUUCGAUAUCCGCAUGCUACUGUGUAGGUGUGGAUAUGCUGUAGGUAUCUGGGUGUGCUGUAGGUGUCUGUGUGGGUGUGGGUGUGCUGUGGGUGUCUGUGUGGGUGUGCUGUAGGUGUCUGUAGGUGUGGGUAUGCUGCAGGUGUGGGUGUGCUGUAGAUCUCUAUAGGUGUGGGUGUGCUGUAGGGGUCUGUGUGGGUAUAGGUGUGGGUGUGCUGUAGAUUCUGUGUAACUGGUUCUUUGCUGUUUCUCUGGGUGUUUUAAGGUGUCUGCUUUUGUCUCUUGCGGUCGCACUAGUGUGGAAUUCUCGGGUGUCAAGG
B13: ENSMUSG00000029028.44|Lrrc47 (ssRNA)
RNA: GGGAGUUCUACAGUCCGACGAUCGCUUCGAUAUCCGCAUGCUAUAGGUGUCUGUGUGGGUGUGCUAGGUGUCUGUAUAGGUGUGGGUGUGCUGUAGAUGUCUGUGUAGGUAUGGGUGUGCUGUAGAUCUUUGUAGGUGUAGGUAUGCUGUAGGUAUCUGGGUGUGGGUAUGCUGUAGAUGUCUGUGUAGGUGUGGAUAUGCUGUAGGUAUCUGGGUGUGCUGUAGGUGUCUGUGUGGGUGUGGGUGUGCUGUGGGUGUCUGUGUGGGUGUGCUGUAGGUGUCUGUAGGUGUGGGUAUGCUGCACUCUUGCGGUCGCACUAGUGUGGAAUUCUCGGGUGUCAAGG
B14: ENSMUSG00000029028.68|Lrrc47 (ssRNA)
RNA: GGGAGUUCUACAGUCCGACGAUCGCUUCGAUAUCCGCAUGCUAAGGUGUGGAUAUGCUGUAGGUAUCUGGGUGUGCUGUAGGUGUCUGUGUGGGUGUGGGUGUGCUGUGGGUGUCUGUGUGGGUGUGCUGUAGGUGUCUGUAGGUGUGGGUAUGCUGCAGGUGUGGGUGUGCUGUAGAUCUCUAUAGGUGUGGGUGUGCUGUAGGGGUCUGUGUGGGUAUAGGUGUGGGUGUGCUGUAGAUUCUGUGUAACUGGUUCUUUGCUGUUUCUCUGGGUGUUUUAAGGUGUCUGCUUUUGUCCAGGUCUCUUGCGGUCGCACUAGUGUGGAAUUCUCGGGUGUCAAGG
B15: ENSMUSG00000029028.66|Lrrc47 (ssRNA)
RNA: GGGAGUUCUACAGUCCGACGAUCGCUUCGAUAUCCGCAUGCUAAGAUGUCUGUGUAGGUGUGGAUAUGCUGUAGGUAUCUGGGUGUGCUGUAGGUGUCUGUGUGGGUGUGGGUGUGCUGUGGGUGUCUGUGUGGGUGUGCUGUAGGUGUCUGUAGGUGUGGGUAUGCUGCAGGUGUGGGUGUGCUGUAGAUCUCUAUAGGUGUGGGUGUGCUGUAGGGGUCUGUGUGGGUAUAGGUGUGGGUGUGCUGUAGAUUCUGUGUAACUGGUUCUUUGCUGUUUCUCUGGGUGUUUUAAGGUGUCUGCCUCUUGCGGUCGCACUAGUGUGGAAUUCUCGGGUGUCAAGG

What follows are binders tested against TDP-43 (Homo sapiens, UniProt Q13148 1-414) (assay: RNA Bind-n-Seq with designed 260-mer pool; 25 mM Tris-HCl, 150 mM KCl, 3 mM MgCl2, BSA (printed 500 mg/mL), 20 units/mL SUPERase IN; pH not stated; 500 nM RNA pool, 1 h, 4 C; TDP-43 5, 50, 500 nM; high values mean tight binding). Details: protein: recombinant; tags: SBP (GST cleaved off with PreScission; pGEX-GST-SBP).
Chain of TDP-43 (Q13148 whole entry): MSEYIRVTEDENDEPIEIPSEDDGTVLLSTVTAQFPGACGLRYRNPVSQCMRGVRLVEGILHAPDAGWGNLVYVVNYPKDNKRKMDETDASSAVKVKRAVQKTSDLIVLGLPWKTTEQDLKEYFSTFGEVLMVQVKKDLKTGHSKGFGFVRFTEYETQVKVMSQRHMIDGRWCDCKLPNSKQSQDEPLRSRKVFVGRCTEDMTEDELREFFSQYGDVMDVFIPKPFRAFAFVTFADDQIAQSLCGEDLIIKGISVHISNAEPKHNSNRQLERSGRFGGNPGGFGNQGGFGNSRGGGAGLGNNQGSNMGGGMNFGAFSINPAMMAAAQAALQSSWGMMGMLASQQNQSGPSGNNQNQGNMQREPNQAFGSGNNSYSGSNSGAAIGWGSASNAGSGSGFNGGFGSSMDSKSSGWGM
In short: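 Binding (R) is the ratio of each oligo's mapped-read-normalized abundance in the bound fraction to its abundance in the input. To obtain it, SBP-tagged recombinant TDP-43 (5, 50 or 500 nM) on streptavidin beads was incubated with 500 nM of an in vitro-transcribed 260-nt 3′ UTR oligo pool for 1 h at 4 °C in 25 mM Tris-HCl, 150 mM KCl, 3 mM MgCl2, BSA and SUPERase IN. The RNA retained after washing was released with biotin, then reverse transcribed, amplified by PCR and sequenced.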

Binder	binding signal
B1	0.0728 R (bound/input frequency ratio)
B2	0.0933 R (bound/input frequency ratio)
B3	0.559 R (bound/input frequency ratio)
B4	1.47 R (bound/input frequency ratio)
B5	0.423 R (bound/input frequency ratio)
B6	0.56 R (bound/input frequency ratio)
B7	6.81 R (bound/input frequency ratio)
B8	5.89 R (bound/input frequency ratio)
B9	6.68 R (bound/input frequency ratio)
B10	5.01 R (bound/input frequency ratio)
B11	5.32 R (bound/input frequency ratio)
B12	6.13 R (bound/input frequency ratio)
B13	6.44 R (bound/input frequency ratio)
B14	7.46 R (bound/input frequency ratio)
B15	4.75 R (bound/input frequency ratio)

Reference: article PMC12864922, “TDP-43 directly inhibits mRNA accumulation in neurites through modulation of mRNA stability”
